Test results reported in PubChem BioAssay AID1445 (SRMLSC, 2008).
“And” between values parts separate entries of the source, which are not always exact repeats. Equal entries are not always repeated. Hit rate of the full screen: of about 220,000 compounds, about 910 (0.41%) were called active.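 Rule for the calls: active = primary inhibition above the hit cutoff, then over 50% inhibition at one or more dose response concentrations (cut at about 23% in these data, passing the limit was not always enough); inconclusive = conflicting primary data, or primary hits not chosen for dose response; inactive = low primary inhibition, or under 50% at every dose.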 Only a selection was taken, and actives are over-represented in it overall. Entries with a potency or affinity are not part of this list. Some structures have more than one record in an assay (separate samples or runs), and their calls can disagree.

Each molecule was assayed against Aminopeptidase N (Plasmodium falciparum (isolate 3D7)) (UniProt O96935) (assay: malaria alanyl aminopeptidase activity blockers – biochemical, fluorogenic H-Leu-NHMec substrate, 1536-well (AID 1445;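 note: plate controls were DMSO full reaction for no effect and no enzyme background for full effect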)). Details: recombinant M1AAP, H-Leu-NHMec fluorogenic kinetic assay; at 30 µM, stronger effect = higher value unless noted.
Chain of Aminopeptidase N (Plasmodium falciparum (isolate 3D7)) (O96935 whole entry, looked up): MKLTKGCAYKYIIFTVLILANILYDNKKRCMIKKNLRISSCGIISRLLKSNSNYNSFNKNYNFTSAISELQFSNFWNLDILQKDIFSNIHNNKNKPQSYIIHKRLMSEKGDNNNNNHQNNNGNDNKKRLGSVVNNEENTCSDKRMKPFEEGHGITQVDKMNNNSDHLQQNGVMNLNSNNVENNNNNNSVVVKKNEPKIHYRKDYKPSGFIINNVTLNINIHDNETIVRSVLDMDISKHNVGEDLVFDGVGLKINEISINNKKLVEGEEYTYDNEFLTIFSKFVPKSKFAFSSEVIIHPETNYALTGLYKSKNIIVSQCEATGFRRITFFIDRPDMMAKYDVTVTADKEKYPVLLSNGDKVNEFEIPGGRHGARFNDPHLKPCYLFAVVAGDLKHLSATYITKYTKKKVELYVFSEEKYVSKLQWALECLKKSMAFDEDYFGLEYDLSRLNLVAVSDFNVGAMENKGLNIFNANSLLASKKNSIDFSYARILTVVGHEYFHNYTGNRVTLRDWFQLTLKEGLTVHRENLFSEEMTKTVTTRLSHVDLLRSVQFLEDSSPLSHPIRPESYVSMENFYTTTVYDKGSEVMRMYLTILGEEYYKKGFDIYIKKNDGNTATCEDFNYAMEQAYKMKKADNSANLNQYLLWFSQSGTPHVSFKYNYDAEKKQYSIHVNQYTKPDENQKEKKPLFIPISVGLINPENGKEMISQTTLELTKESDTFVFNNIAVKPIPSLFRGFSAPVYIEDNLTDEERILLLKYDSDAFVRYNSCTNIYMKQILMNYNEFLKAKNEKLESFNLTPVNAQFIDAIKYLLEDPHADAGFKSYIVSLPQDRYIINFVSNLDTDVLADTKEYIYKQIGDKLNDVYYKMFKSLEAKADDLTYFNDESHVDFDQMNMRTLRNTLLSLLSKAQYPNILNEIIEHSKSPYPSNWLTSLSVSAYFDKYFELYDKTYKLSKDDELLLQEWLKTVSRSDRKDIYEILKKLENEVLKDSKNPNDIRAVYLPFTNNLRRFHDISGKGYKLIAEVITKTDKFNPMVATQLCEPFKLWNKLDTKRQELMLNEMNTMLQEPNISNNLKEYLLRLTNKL
In the case of O=C1OC(c2cccs2)=N/C1=C\c1ccc(-c2cccc(Cl)c2)o1, the inhibition is reported as 24.5% (active). With Cn1c(CSc2nc3ccccc3n2C)nc2ccccc21 the inhibition was -4.15% (inactive). With FC(F)(F)c1cccc(OCCN2CCN(Cc3ccccc3)CC2)c1 the inhibition was -0.96% (inactive). With COc1ccc(S(=O)(=O)N(NC2=NS(=O)(=O)c3ccccc32)C(=O)C(C)C)cc1 the inhibition was 9.06% (inactive). For CCc1cc2c(=O)c(-c3nc4ccccc4n3C)c(COCC(=O)O)oc2cc1O, the inhibition was 6.97% (inactive). In the case of Cc1cc(C)c(/C=C(\C#N)S(=O)(=O)c2ccccc2)[nH]1, the inhibition is reported as -6.03% (inactive). For Cc1ccc(C)c(Oc2coc3cc(OCC(=O)Nc4ccccc4C(C)C)ccc3c2=O)c1, the inhibition was 2.02% (inactive). For COc1cc(OC)c(-c2c3cc(O)c(=O)cc-3oc3cc(O)c(O)cc23)cc1OC, the inhibition was 22.9% (inactive). CSc1ccc(-c2nnn(CC(=O)NCc3ccccc3)n2)cc1 was tested, and the inhibition was -1.85% (inactive). In the case of CCOC(=O)c1sc2nc(C(C)C)c3c(c2c1N)CC(C)(C)OC3, the inhibition is reported as 22.1% (inactive). In the case of COc1ccc(/C=N/NC(=O)C(Cc2c[nH]c3ccccc23)NC(=O)OCC(C)C)cc1[N+](=O)[O-] (stereo not given), the inhibition is reported as 3.34% (inactive). With COc1cc(/C=N/N2C(=O)CSC2=S)ccc1O the inhibition was 20.3% (inactive). For CC(=O)CCc1c(C)nc2ccc(C(=O)O)cc2c1Cl, the inhibition was 11.9% (inactive). COc1ccc(C2=C/C(=C\c3ccc(OC(C)=O)cc3)C(=O)O2)cc1 was tested, and the inhibition was -2.13% (inactive). With Cc1c(C)c2cc(Cl)c(O)c(CN(C)C)c2oc1=O the inhibition was 14.8% (inactive). In the case of Cc1c(NC(=O)CSc2nncc3ccccc23)c(=O)n(-c2ccccc2)n1C, the inhibition is reported as 3.35% (inactive). With CC(C)Cc1nnc(NC(=O)CSc2nc(O)c(-c3ccccc3)c(=O)[nH]2)s1 the inhibition was 4.36% (inactive). For COc1ccc(Nc2cc(Cl)nc(N)n2)cc1, the inhibition was 4.08% (inactive). With COc1ccc(NS(=O)(=O)c2cccc(-c3nnc4n3CCCCC4)c2)cc1 the inhibition was 20% (inactive). With Cc1cccc(OCC(=O)N2CCN(C(=O)CCC3CCCC3)CC2)c1 the inhibition was 22.4% (inactive). For COc1ccc(-c2cc(C#N)nc(Oc3ccc(Cl)cc3)n2)cc1, the inhibition was 6.45% (inactive). O=C(Cc1cccs1)N/N=C/C=C/c1ccccc1[N+](=O)[O-] was tested, and the inhibition was 2.54% (inactive). For COc1cccc(/C=N/Nc2ncnc3scc(-c4ccccc4)c23)c1O, the inhibition was 2.95% (inactive). In the case of CCOc1c(Cl)cnn(-c2ccc(C)cc2)c1=O, the inhibition is reported as -0.82% (inactive). Cc1ccc(C(=O)Nc2nc3nc(-c4ccccc4)cc(=O)n3[nH]2)cc1 was tested, and the inhibition was 25.9% (active). For CC1=CC2=NC(=O)/C(=C\c3cccn3CCOc3cc(C)cc(C)c3)C(=N)N2O1, the inhibition was 4.33% (inactive). With COc1ccc(NC(=O)c2ccccc2C)c(OC)c1 the inhibition was 5.69% (inactive). CCc1cccc(CC)c1NC(=O)COC(=O)c1ccc(F)c(S(=O)(=O)N(CC)CC)c1 was tested, and the inhibition was 3.7% (inactive). O=C(COc1ccc(Br)cc1CO)Nc1ccccc1 was tested, and the inhibition was 9.17% (inactive). For CCOc1ccc(CCNC(=O)Cc2nn[nH]n2)cc1OCC, the inhibition was -2.11% (inactive). CCn1c(CCNC(=O)c2cccs2)nnc1SCC(=O)Nc1ccc(Cl)cc1 was tested, and the inhibition was 2.16% (inactive). For COc1cc(/C=C/C(=O)O)cc(S(=O)(=O)Nc2ccc(F)cc2)c1OC, the inhibition was 5.47% (inactive). Cc1cc(CN(C)C(=O)CC2C(=O)NCCN2Cc2c(F)cccc2Cl)n[nH]1 (stereo not given) was tested, and the inhibition was -2.19% (inactive). In the case of Cc1ccc(N=N/C(=C\O)C(=O)c2ccncc2)cc1, the inhibition is reported as 27.6% (active). For O=C(O)c1ccc(CNC(=O)c2ccccc2NC(=O)c2ccc([N+](=O)[O-])cc2)cc1, the inhibition was 1.28% (inactive). For Cc1cc(C)cc(OCC(=O)N(Cc2cccs2)C2CCS(=O)(=O)C2)c1 (stereo not given), the inhibition was 2.35% (inactive). With CC(=O)c1ccc(NC(=O)c2ccc3nc(-c4ccco4)c(-c4ccco4)nc3c2)cc1 the inhibition was 10.9% (inactive). In the case of COc1ccc(NC(=S)NC(=O)/C=C/c2cccs2)cc1, the inhibition is reported as 10.7% (inactive). For Cc1cc(C(=O)Nc2sc3c(c2C#N)CCC3)no1, the inhibition was 23.7% (active). With O=C(COc1ccccc1)NNC(=O)COc1ccc([N+](=O)[O-])cc1 the inhibition was 0.69% (inactive). In the case of O=C(c1cccc(Oc2c(Cl)cccc2[N+](=O)[O-])c1)N1CCCCC1, the inhibition is reported as 4.82% (inactive). With CCC(C(=O)Nc1ccncc1)c1ccccc1 (stereo not given) the inhibition was 2.45% (inactive). For Cc1cccc(-n2cc(CN(C)Cc3nccn3C)c(-c3cccc(F)c3)n2)c1, the inhibition was 4.73% (inactive). In the case of Cc1ccc(CN(Cc2cc3cc4c(cc3[nH]c2=O)OCCO4)Cc2nnnn2Cc2ccco2)cc1, the inhibition is reported as 22.7% (inactive). CNNC(=O)C(=O)NNS(=O)(=O)c1ccccc1 was tested, and the inhibition was 4.63% (inactive). For O=C(NCc1ccccc1)C(c1ccc(F)cc1)N(Cc1ccc2c(c1)OCO2)C(=O)Cn1nnc(-c2cccs2)n1 (stereo not given), the inhibition was 1.31% (inactive). With COc1ccc(S(=O)(=O)NCCC(C)C)cc1OC the inhibition was -0.02% (inactive). CCc1cc2c3c(c(=O)oc2cc1O)CCCC3 was tested, and the inhibition was 22.5% (inactive). Cc1ccc(O)c(-c2cc(C(=O)Nc3ccc(S(=O)(=O)Nc4nccc(C)n4)cc3)[nH]n2)c1 was tested, and the inhibition was 5.6% (inactive). In the case of Cc1cc(C)n(-c2cc(-n3nc(C)cc3C)ncn2)n1, the inhibition is reported as 7.79% (inactive). Cc1cc2oc(=O)cc(CN3CCOCC3)c2cc1C was tested, and the inhibition was 11.2% (inactive). In the case of O=C(NCc1ccc2c(c1)OCO2)C1CCCN(S(=O)(=O)c2cccc3nonc23)C1 (stereo not given), the inhibition is reported as 27.8% (active). For O=C(CCC(=O)Nc1ccccc1)N/N=C/C=C/c1ccccc1, the inhibition was 7.53% (inactive). O=C(NCc1cccs1)C1CCCN(S(=O)(=O)c2cccs2)C1 (stereo not given) was tested, and the inhibition was 14.9% (inactive). In the case of CC(=O)Nc1ccc2nc(NC(=O)c3cccs3)sc2c1, the inhibition is reported as 4.98% (inactive). With CCOC(=O)C1=C(CN2CCSCC2)NC(=O)NC1c1ccc2c(c1)OCO2 (stereo not given) the inhibition was -5.96% (inactive). For Cc1cc(Cl)c2ccc(Cl)cc2n1, the inhibition was 0.44% (inactive). In the case of CCOc1cc(/C=C/c2ccc3cccc([N+](=O)[O-])c3n2)cc(Cl)c1O, the inhibition is reported as 9.51% (inactive). For CN(C)c1ccc(/C=C2\C(=N)N3C(=NC2=O)Sc2cc(S(C)(=O)=O)ccc23)cc1, the inhibition was 12.4% (inactive). In the case of CCOC(=O)Cc1nnc(NC(=O)CSc2nnc3c4ccccc4n(C)c3n2)s1, the inhibition is reported as 14% (inactive). In the case of CCOc1ccc(OCC)c(NC(=O)CN2CCC(NC(=O)c3cccc(F)c3)CC2)c1, the inhibition is reported as 8.37% (inactive). Cc1ccc(C(=O)NC(=S)Nc2ccc(CN3CCCCC3)cc2)c(C)c1 was tested, and the inhibition was 5.24% (inactive). With NNC(=O)C1CC1c1ccccc1 (stereo not given) the inhibition was -1.25% (inactive). For CN(C(=O)c1ccccc1)C1(C)CCS(=O)(=O)C1 (stereo not given), the inhibition was -2.77% (inactive). In the case of CC(=O)Nc1ccc(OCC(O)Cn2c(CO)nc3ccccc32)cc1 (stereo not given), the inhibition is reported as 6.49% (inactive). With Cc1ccc(C(=O)Nc2ccccc2C(=O)O)cc1NC(=O)COc1c(C)cccc1C the inhibition was 4.7% (inactive). With O=C(CSc1nc2c(c(=O)n1-c1ccc(F)cc1)SCC2)NCC1CCCO1 (stereo not given) the inhibition was 15.6% (inactive). In the case of CCOC(=O)N1CCN(c2c(N3CCN(c4ccccc4F)CC3)c(=O)c2=O)CC1, the inhibition is reported as 3.17% (inactive). COc1ccc(-c2[nH]c(-c3ccccc3)nc2SCC(=O)NCc2ccco2)cc1OC was tested, and the inhibition was 4.65% (inactive). In the case of CC(=O)N1CCN(c2ccc(NC(=O)c3ccc(Br)o3)cc2Cl)CC1, the inhibition is reported as 4.42% (inactive). In the case of NC(=O)c1nnsc1Sc1c(C(N)=O)nnn1-c1cccc(N)c1, the inhibition is reported as 4.16% (inactive). With COc1ccc2cc(CN(C(=O)Nc3ccccc3)C3CCCC3)c(=O)[nH]c2c1 the inhibition was 10.9% (inactive). With CCC(=O)N1N=C(c2c(-c3ccccc3)c3cc(Cl)ccc3[nH]c2=O)CC1c1ccco1 (stereo not given) the inhibition was 22.1% (inactive). In the case of CC(C)C(=O)N(c1cc2sc(=O)oc2c2ccccc12)S(=O)(=O)c1cccs1, the inhibition is reported as 23.3% (active). With C=CCn1c(SCc2nc3ccccc3c(=O)[nH]2)nc2scc(C3CC3)c2c1=O the inhibition was 1.15% (inactive). With CCCCc1cc(=O)oc2cc(OCc3cc(OC)c(OC)c(OC)c3)c(Cl)cc12 the inhibition was -3.71% (inactive). In the case of O=C(N/N=C/c1cccnc1)c1ccccc1OCc1ccc(Cl)cc1, the inhibition is reported as -4.49% (inactive). In the case of CC(=O)Nc1ccc(S(=O)(=O)Nc2nc3ccccc3nc2Nc2ccc(S(N)(=O)=O)cc2)cc1, the inhibition is reported as 19.6% (inactive). In the case of CC(C)CC(N=Cc1c(O)c2ccccc2oc1=O)C(=O)O (stereo not given), the inhibition is reported as 16.5% (inactive). For Cc1nn(-c2ccccc2)c(C)c1/C=N/NC(=O)c1cc(C23CC4CC(CC(C4)C2)C3)[nH]n1, the inhibition was 8.14% (inactive). For CCOc1ccc(/C=C2\SC(=S)N(C)C2=O)cc1OC, the inhibition was 9.35% (inactive). With CCCN(CCC)C1CC(=O)N(Cc2ccccc2)C1=O (stereo not given) the inhibition was 4.78% (inactive). COc1ccc2cc3cc(C(=O)NC(C)C)oc3nc2c1 was tested, and the inhibition was 13.4% (inactive). O=C(CCN1CCOCC1)Nc1cccc(Br)c1 was tested, and the inhibition was -4.3% (inactive). For S=c1[nH]nc(-c2cccnc2)n1/N=C/C=C/c1ccccc1, the inhibition was 10.4% (inactive). With O=C(COc1cccnc1[N+](=O)[O-])Nc1ccccc1Sc1ccccc1 the inhibition was -2.34% (inactive). For CSc1ncc(Cl)c(C(=O)Nc2nnc(SC)s2)n1, the inhibition was 12.7% (inactive). In the case of CCOC(=O)c1ccc(NC(=O)CSc2ncccn2)cc1, the inhibition is reported as 25.8% (active). For O=S(=O)(Nc1nccs1)c1ccc(Cl)cc1, the inhibition was -5.71% (inactive). In the case of CC1(C)Cc2c(sc3c2c(N)nc(=S)n3Cc2ccc(Br)cc2)CO1, the inhibition is reported as 5.16% (inactive). With Cc1nn(-c2ccccc2)c(Cl)c1/C=N/Nc1nnc(C)c(=O)[nH]1 the inhibition was -2.22% (inactive). Cc1ccc(COc2ccccc2-c2cc(C(=O)N/N=C/c3cccnc3)[nH]n2)cc1 was tested, and the inhibition was 4.58% (inactive). Cc1c2cc(O)c(=O)cc-2oc2cc(O)c(O)cc12 was tested, and the inhibition was 24.7% (active) and 6.57% (inactive). With C/C(=N\NC(=O)c1cc2ccccc2cc1O)c1cc2ccccc2o1 the inhibition was 3.43% (inactive). Cc1c(N=Cc2nc3ccccc3n2C)c(=O)n(-c2ccccc2)n1C was tested, and the inhibition was 27.3% (active).
